# In the supplement of paper PMC12340641:
# Structures can show the parent of a compound that is named as a salt. ± gives the standard deviation of the averaged measurements.
# Molecular target: IKZF1 (dCK*-IKZF1 fusion in HEK293FT) (UniProt Q13422)
# Test: inhibition of IKZF1 HTRF signal (DMSO = 0%, pomalidomide 10 uM = 100%); higher = lower IKZF1 protein level
# Settings: compound concentration: 5 uM, overnight (~20 h)
# How it was run: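 For percent inhibition of IKZF1 signal, each plate was normalised to vehicle and to a reference degrader. Cells were HEK293FT stably expressing an IKZF1 fusion, plated at 2000/well in 384-well format and treated overnight at 37 °C with 5 μM compound, one well each. Lysates were probed overnight with a commercial HTRF total-IKZF1 antibody kit, with the 665/620 nm ratio background-subtracted and vehicle and degrader fixed at 0% and 100%.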
# Chain of IKZF1 (dCK*-IKZF1 fusion in HEK293FT) (Q13422 whole entry, looked up, the tested form may be a part): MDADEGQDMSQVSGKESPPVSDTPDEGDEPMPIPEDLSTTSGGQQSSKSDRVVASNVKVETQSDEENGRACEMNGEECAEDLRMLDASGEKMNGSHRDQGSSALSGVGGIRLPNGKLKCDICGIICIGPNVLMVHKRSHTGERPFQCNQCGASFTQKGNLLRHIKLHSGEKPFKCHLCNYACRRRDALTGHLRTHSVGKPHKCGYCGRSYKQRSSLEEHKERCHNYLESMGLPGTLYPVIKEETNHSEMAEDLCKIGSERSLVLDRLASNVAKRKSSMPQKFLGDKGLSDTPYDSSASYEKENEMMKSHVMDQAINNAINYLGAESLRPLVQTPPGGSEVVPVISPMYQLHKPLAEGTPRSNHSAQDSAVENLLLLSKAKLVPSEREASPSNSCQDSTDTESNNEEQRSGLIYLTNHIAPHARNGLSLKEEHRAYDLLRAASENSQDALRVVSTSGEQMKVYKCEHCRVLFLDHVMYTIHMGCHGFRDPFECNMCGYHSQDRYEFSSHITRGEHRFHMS
row,SMILES,inhibition of IKZF1 HTRF signal [%]
1,Cn1c(NCCN(CCO)CCCc2ccc([N+](=O)[O-])cc2)cc(=O)n(C)c1=O [nifekalant],-33.5
2,O=C1c2ccccc2-c2n[nH]c3cccc1c23 [pyrazolanthrone],-38.5
3,O=C(OC)C1=C(C)NC(C)=C(C(OCCCN3CCC(C4=CC=CC=C4)(C5=CC=CC=C5)CC3)=O)[C@@H]1[C@]2=CC=CC([N+]([O-])=O)=C2 [dexniguldipine],-24.7
4,C=CC(=O)c1ccc2ccccc2c1 [JAK3-inhibitor-V],-28.5
5,COc1cc(/C=C/C(=O)CC(=O)/C=C/c2ccc(O)c(OC)c2)ccc1O [Curcumin],-0.83
6,CC(=NNc1nnc2c(n1)[nH]c1c(C)cccc12)c1ccccn1,40.7
7,C=C1C(=O)O[C@H]2[C@H]1CC/C(C)=C/CC[C@@]1(C)O[C@@H]21 [parthenolide],-47.4
8,COc1cccc2c1C(=O)c1c(O)c3c(c(O)c1C2=O)C[C@@](O)(/C(CO)=N/NC(=O)CCCCCN1C(=O)C=CC1=O)C[C@@H]3O[C@H]1C[C@H](N)[C@H](O)[C@H](C)O1 [Aldoxorubicin],-9
9,C=C1/C(=C\C=C2/CCC[C@]3(C)[C@@H]([C@H](C)/C=C/C=C/C(O)(CC)CC)CC[C@@H]23)C[C@@H](O)C[C@@H]1O [Seocalcitol],-23.4
10,CC[C@]1(O)C[C@H]2CN(CCc3c([nH]c4ccccc34)[C@@](C(=O)OC)(c3cc4c(cc3OC)N(C)[C@H]3[C@@](O)(C(=O)OC)[C@H](OC(C)=O)[C@]5(CC)C=CCN6CC[C@]43[C@@H]65)C2)C1 [Vinblastine Sulfate],-11.7
11,Oc1ccc(Cl)c2cccnc12,-32.6
12,C=CCc1ccc(O)c(-c2cc(CC=C)ccc2O)c1 [Magnolol],-27.1
13,CO[C@H]1CC(O[C@@H]2/C(C)=C/C[C@@H]3C[C@@H](C[C@]4(CC[C@H](C)[C@@H](C5CCCCC5)O4)O3)OC(=O)[C@@H]3C=C(C)/C(=N/O)[C@H]4OC/C(=C\C=C\[C@@H]2C)[C@]43O)O[C@@H](C)C1O (some centres not stated),-24.5
14,O=C1N(c2ccccc2)c2ccccc2C1(Cc1ccncc1)Cc1ccncc1 [linopirdine],-39.8
15,COC(=O)Nc1nc2ccc(Sc3ccccc3)cc2[nH]1,-26.6
16,Cc1cc(NC(=O)C(c2ccccc2)N2CCCc3ccccc32)no1 (configuration not stated),-21.4

row,SMILES,inhibition of IKZF1 HTRF signal [%]
1,COc1ccc(Cl)cc1C(=O)NCCc1ccc(S(=O)(=O)NC(=O)NC2CCCCC2)cc1,-51.9
2,Clc1ccccc1C(c1ccccc1)(c1ccccc1)n1ccnc1 [Clotrimazole],-53.5
3,CN(C)c1ccc(C(=C2C=CC(=[N+](C)C)C=C2)c2ccc(N(C)C)cc2)cc1,-12.9
4,Cc1nc(-c2cccnc2)sc1C(=O)Nc1ccccc1-c1cn2c(CN3CCOCC3)csc2n1,6.43
5,CO[C@H]1/C=C/O[C@@]2(C)Oc3c(C)c(O)c4c(O)c(c(/C=N/N5CCN(C)CC5)c(O)c4c3C2=O)NC(=O)/C(C)=C\C=C\[C@H](C)[C@H](O)[C@@H](C)[C@@H](O)[C@@H](C)[C@H](OC(C)=O)[C@@H]1C,33.6
6,COc1ccc(CN2CCN(C(c3ccc(F)cc3)c3ccc(F)cc3)CC2)c(OC)c1OC,-50.6
7,Nc1nc(N)c2nc(-c3cccc(O)c3)cnc2n1,28.6
8,CCc1nc(N)nc(N)c1-c1ccc(Cl)cc1 [Pyrimethamine],-52.5
9,COc1cnc(NS(=O)(=O)c2ccc(N)cc2)nc1,-36.1
10,CC(=O)Oc1ccccc1C(=O)Nc1ncc([N+](=O)[O-])s1 [Nitazoxanide],18.8
11,S=C(NCc1ccc2c(c1)OCO2)N1CCN(c2ncnc3c2oc2ccccc23)CC1 [Amuvatinib (MP-470)],-37.4
12,O=C(Nc1ccc2[nH]ccc2c1)c1ccccc1,-24.8
13,Cc1ccc(S(=O)(=O)N/N=C/c2cc(Br)ccc2O)cc1,26 ± 7.3
14,COc1cc([C@@H]2c3cc4c(cc3[C@@H](O[C@@H]3O[C@@H]5CO[C@@H](C)O[C@H]5[C@H](O)[C@H]3O)[C@H]3COC(=O)[C@H]23)OCO4)cc(OC)c1OP(=O)(O)O [Etoposide phosphate],-12.6
15,O=C1Nc2ccc(Cl)cc2[C@@](C#CC2CC2)(C(F)(F)F)O1 [Efavirenz],19.7
16,O=c1[nH]c(=O)n([C@H]2C[C@H](O)[C@@H](CO)O2)cc1F [Floxuridine],14.5
